# Assay outcomes from PubChem BioAssay.
# HepG2 viability: HepG2 cytotoxicity, counter-screen for TGF-b inhibitors; AID 588856; HepG2 CAGA-GFP viability, ATP luminescence, 18 h; 410,000 compounds, 0.76% hits; Potency, µM (doses to about 46.1 µM), for the others: at the top dose activity change, negative = cytotoxicity, actives largely listed as cytotoxic; further: potency means the concentration at half of the fitted maximal effect
#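 HepG2 CAGA-GFP cells (1000/well, DMEM with 1% FBS) received compound, then TGF-beta at 500 pg/mL final, and were incubated 18 hours at 37 degrees C. Viability was read by CellTiter-Glo luminescence. Media-only wells were set as complete cell-killing and DMSO as no toxicity.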
# IL-1B inflam inh: inflammasome signaling inhibition, IL-1 beta readout. activity change, % at 57.5 µM. 360,000 compounds, 4.7% hits. THP-1 LPS/ATP IL-1B secretion, AlphaLISA, 16 h; stronger effect = lower value; in the data active means activity change below about -50%; inconclusive means mostly about -30% to -49%; further: on the % scale 0 is the no-effect control and ±100 the full control effect
#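 THP-1 cells pretreated 1 hr with compounds (up to 57.5 uM final), then stimulated with LPS (250 ng/mL final) plus ATP (1.25 mM final); secreted IL-1B measured by AlphaLISA after 16 hr, decreased signal indicating inhibition.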
# TGFb SMAD3 inh: blocks TGF-b signaling | HepG2 CAGA-GFP TGF-b/SMAD3 reporter, GFP fluorescence, 18 h; TGF-beta stimulated, 500 pg/mL final | Potency, µM (top dose mostly 46.1 µM), inactives show top-dose activity, negative = inhibition, most hits filed as inhibitors | 410,000 compounds, 1.2% hits | AID 588855; further: potency means the concentration at half of the fitted maximal effect; on the % scale 0 is the no-effect control and ±100 the full control effect; nearly all actives have a fitted effect of over 65% in size
#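 Read-out: total well GFP (ex488/em500-530) summed from mean per-cell fluorescence. Cells: HEPG2 CAGA-GFP, 1% FBS DMEM, 18 h at 37 degrees C with 500 pg/mL final TGF-beta. Unstimulated wells served as the full-inhibition control; stimulated DMSO wells = 0%.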
# DT40 TDP1 CPT: growth inhibition of DT40 Tdp1-/-;hTDP1 cells with camptothecin (screen for TDP1 inhibitors) | Potency, µM (titrated, usually from 46.2 µM), without a hit: top-dose activity change, negative = growth inhibition, hits mostly inhibitors | 420,000 compounds, 12% hits | chicken DT40 Tdp1-/-;hTDP1 cells + 20 nM CPT, ATP luminescence, 48 h; further: potency means the concentration at half of the fitted maximal effect; on the % scale 0 is the no-effect control and ±100 the full control effect; nearly all actives have a fitted effect of over 55% in size
#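 Cell growth measured by CellTiter-Glo luminescence after a minimum 48 h, 37 C compound exposure with 20 nM CPT in Tdp1-knockout DT40 cells stably expressing hTDP1, seeded 400/well; qHTS titration format.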
# S-ASM inh: human S-ASM enzyme inhibition | P17405 | placental ASM, HMU-PC fluorogenic substrate, 60 min | Potency, µM (series often up to 57.5 µM), inactives show top-dose activity change, negative = inhibition, actives largely listed as inhibitors | 340,000 compounds, 0.006% hits; further: potency means the concentration at half of the fitted maximal effect
# Target sequence (P17405 47-631 limits assumed): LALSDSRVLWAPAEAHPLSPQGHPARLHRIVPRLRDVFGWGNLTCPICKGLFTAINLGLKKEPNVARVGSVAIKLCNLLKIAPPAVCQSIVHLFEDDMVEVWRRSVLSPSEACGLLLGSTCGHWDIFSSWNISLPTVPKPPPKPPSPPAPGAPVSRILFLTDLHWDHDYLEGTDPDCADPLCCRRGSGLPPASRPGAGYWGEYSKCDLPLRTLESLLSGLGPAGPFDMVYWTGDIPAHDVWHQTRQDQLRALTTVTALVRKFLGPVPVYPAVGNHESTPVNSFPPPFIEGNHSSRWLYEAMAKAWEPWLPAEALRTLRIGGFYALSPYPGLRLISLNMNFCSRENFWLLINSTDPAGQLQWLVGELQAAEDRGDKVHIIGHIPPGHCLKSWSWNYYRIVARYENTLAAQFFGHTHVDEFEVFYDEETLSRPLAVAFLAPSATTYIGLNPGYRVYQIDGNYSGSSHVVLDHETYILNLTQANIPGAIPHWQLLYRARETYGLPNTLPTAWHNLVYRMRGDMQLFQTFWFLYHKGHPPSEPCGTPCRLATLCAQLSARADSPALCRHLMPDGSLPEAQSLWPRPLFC
#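 Human placenta-derived ASM preincubated with compound 10 min at room temperature, then reacted with 9 uM (final) fluorogenic HMU-PC substrate for 60 min at 37 C. Stop solution raises pH to 10; fluorescence read at Ex 386/Em 447 nm.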
# TDP1 cell noCPT: qHTS for Inhibitors of human tyrosyl-DNA phosphodiesterase 1 (TDP1): qHTS in cells in absence of CPT; DT40 Tdp1-/- hTDP1 cells, no CPT, ATP luminescence, 48 h; Potency, µM (series often up to 46.2 µM), without a hit: top-dose activity change, negative = growth inhibition, usual class: inhibitors; 420,000 compounds, 15% hits; further: potency means the concentration at half of the fitted maximal effect; on the % scale 0 is the no-effect control and ±100 the full control effect; nearly all actives have a fitted effect of over 55% in size
#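 Readout: luminescence from CellTiter-Glo after 30 min in the dark at RT. Cells: DT40 Tdp1-/- with stable hTDP1, 400/well. Exposure: compounds alone, ≥48 hr, 37 °C.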
# * marks the source's active call; other numbers are inactive results; i = inactive; ? = inconclusive; · = no result shown; ! = not confirmed by another sample; [ ] = remark or other dose. An excerpt weighted towards active compounds, which were near 19% of everything screened. Unless noted, the call rests on the fitted dose curve; in most records, active means well fitted curve in the direction sought with a large enough effect; inconclusive means small, poorly fitted or top-dose-only effect, or another doubt; inactive means no such curve, though single readings can be large; an effect the other way counts as inactive or inconclusive.
SMILES,HepG2 viability,IL-1B inflam inh,TGFb SMAD3 inh,DT40 TDP1 CPT,S-ASM inh,TDP1 cell noCPT
Cc1cccc(CS(=O)(=O)Cc2ccc(C(=O)NCc3ccc(F)cc3)o2)c1,-21%,·,?,21µM*,·,?
O=C(CCC1CCN(C(=O)c2cncs2)CC1)Nc1ccccc1,25%,i,10%,-12%,-1%,-16%
NC(=S)NN=Cc1nccc2ccccc12,-8%,109,-18%,2.3µM*,-1%,2.1µM*
CCOC(=O)C1=C[C@@H](C(C)C)N(S(=O)(=O)c2ccc(C)cc2)[C@H]1c1ccc(C(C)C)cc1,-28%,4,?,?,·,18µM*
CCOC(=O)c1ccc(N2C(=O)c3n[nH]c(-c4ccco4)c3C2c2ccc(F)cc2)cc1 (configuration not stated),22µM*,·,?,23µM*,·,23µM*
Cc1cnc(C(=O)NC(Cc2ccccc2)c2ccccc2)cn1 (configuration not stated),3%,50,11%,-2%,-1%,-29%
Cc1ccccc1CNC(=O)c1oc2c(c1C)-c1nn(Cc3ccc(Cl)cc3)cc1CC2,-13%,·,-7%,?,·,16µM*
Cc1ccc(C)c(SCC(=O)OC/C(O)=C(\C#N)c2nc3ccccc3[nH]2)c1,-17%,-97*,-10%,?,32%,?
Cc1ccc([N+](=O)[O-])cc1S(=O)(=O)N1CCn2cccc2C1c1ccc(F)c(F)c1 (configuration not stated),-6%,·,?,?,·,?
CCC(NC(=O)Nc1cc(OC)ccc1OC)c1c(-n2cccc2)sc2c1CCN(CC)C2 (configuration not stated),-36%,·,-24%,?,·,23µM*
CCc1noc(C)c1C(=O)Nc1nc2ccc(F)cc2s1,-6%,48,-20%,7%,-4%,-16%
O=C(CC1c2cc(F)ccc2C=C(c2ccsc2)N1c1ccc(C#CCCO)cc1)c1ccco1 (configuration not stated),·,-11,·,?,·,21µM*
COc1ccc(/C=N/NC(=O)c2c(-c3ccccc3)noc2C)cc1[N+](=O)[O-],12%,27,-3%,?,1%,-29%
CCc1ccc(-n2cc(-c3ccc([N+](=O)[O-])cc3)[nH]c2=S)cc1,-6%,-26,-10%,3%,0%,-5%
C=CCN(Cc1cc(OC)ccc1OC)C(=O)c1cc2ccc(OC)cc2[nH]1,-36%,34,?,?,0%,?
COc1ccc(/C=N/NC(=O)c2nc(Cl)c(Cl)c(N)c2Cl)cc1COc1ccccc1F,-17%,41,-1%,23µM*,187%,?
Cc1ccccc1Cn1c(=O)n(CCCC(=O)NCc2ccco2)c(=O)c2ccccc21,14%,-5,?,?,0%,?
COc1cc(CC(=O)Nc2nccs2)cc(OC)c1OC,0%,14,-5%,-28%,4%,-5%
Cn1c(CN2CCCC2)nc2cc(NS(=O)(=O)c3ccccc3)ccc21,-9%,2,1%,-15%,-3%,-5%
CC1=C(C(=O)N(C(C)C)C(C)C)CC(CC(=O)NCCc2ccccn2)C(=O)N1CCCN1CCCC1=O (configuration not stated),-3%,-9,-10%,0%,·,4%
Cc1ccccc1-c1noc(-c2ccc(NCC3CCCO3)c([N+](=O)[O-])c2)n1 (configuration not stated),1%,·,0%,3.3µM*,·,2.1µM*
CCCCN1CC(c2nc3ccccc3n2CCCCOc2cccc(C)c2C)CC1=O (configuration not stated),11µM*,·,?,?,·,21µM*
CCc1nc2ccc(C(=O)NCc3ccc4c(c3)OCO4)cn2c1N(CC)CCOC,7%,-15,4%,?,·,?
Cc1cc(C)c(S(=O)(=O)NCc2cn3ccccc3n2)c(C)c1,-9%,-9,3%,1%,-3%,-9%
Clc1cccc(Cl)c1C1Nc2cccc3cccc(c23)N1,-20%,-26,?,?,-13%,?
SMILES,HepG2 viability,IL-1B inflam inh,TGFb SMAD3 inh,DT40 TDP1 CPT,S-ASM inh,TDP1 cell noCPT
COc1ccccc1-n1c(SCC(=O)Nc2ccccc2F)nc2[nH]ncc2c1=O,-14%,-9,5%,13µM*,5%,-22%
CCc1ccc(Nc2nc(N)nc(CSc3nc4ccccc4s3)n2)cc1,7.9µM*!,21,?,?,·,?
C#CCOc1nc(Nc2cccc([N+](=O)[O-])c2)nc(OCC#C)n1,2%,-66*,14%,?,-11%,21µM*
CCOC(=O)C1=C(C)NC(=S)NC1c1ccc(-c2ccc(Cl)cc2)o1 (configuration not stated),-5%,-21,?,?,-11%,?
CCOC(=O)C(=C1Nc2ccccc2N1)n1c(-c2ccco2)nc2ccccc21,·,3,·,7.3µM*,·,?
CCc1ccc(Nc2ncnc3c2cnn3-c2cc(Cl)ccc2C)cc1,-23%,·,14%,?,·,-81%
CCO[C@H]1OC(C(=O)NCc2nc3ccccc3[nH]2)=C[C@@H](c2ccc(Br)cc2)[C@@H]1CCCO,-13%,-16,-24%,?,-7%,?
CCOC(=O)c1c(NC(=O)c2ccccc2C)sc2c1CC(C)(C)OC2,-2%,-28,5%,?,-5%,?
Cc1c(C(=O)O)c(O)cc2c1C(=O)c1c(O)c([C@H]3O[C@H](CO)[C@@H](O)[C@H](O)[C@H]3O)c(O)c(O)c1C2=O,3%,·,3%,8.9µM*,·,?
Cc1cc(Cl)c(OCCCNCc2ccccc2)c(Br)c1,10µM*,?,?,?,1%,18µM*
CN=C(c1ccc(C)cc1)n1c(=S)nc(-c2ccc(C)cc2)n(C)c1=S,1%,23,18%,?,-8%,18µM*
CCN(Cc1ccccc1)S(=O)(=O)c1ccc(C(=O)N(CCCN(C)C)c2nc3cc(C)cc(C)c3s2)cc1,i,-100*,?,23µM*,?,12µM*
COc1ccc(C(=O)NCCn2cc(SCC(=O)N3CCOCC3)c3ccccc32)cc1,-1%,3,16%,-25%,0%,-29%
